In PubChem BioAssay (Tox21):
Results filed as inconclusive are left out. The source made the active and inactive calls. Unless noted, calls follow the shape of the dose curve; as a rule, active = well fitted curve in the direction sought with a large enough effect in the repeat runs; inconclusive = weak or mixed curves; inactive = no such curve, though single readings can be large; an effect the other way counts as inactive or inconclusive.

Columns and labels:
[1] = qHTS assay to identify small molecule agonists of the sonic hedgehog signaling (Shh) pathway (AID 1259368; calls by dose curve;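 also: NIH/3T3-derived 3T3Gli1-Luc cells carrying a stable Gli1-driven firefly luciferase reporter; series mostly up to about 92 µM; nearly all actives have a fitted effect of over 15% in size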)
Summary of the method: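 A Gli1 transcriptional response element controlled firefly luciferase in 3T3Gli1-Luc cells. Compounds and a positive control were added 4 hr after plating, and cells were incubated a further 24 hr at 37 C before luminescence detection.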

[2] = qHTS assay to identify small molecule agonists of the androgen receptor (AR) signaling pathway in the presence of an antagonist - cell viability counter screen (AID 1259379); also: nearly all actives have a fitted effect of over 25% in size; also: potency is read from the fitted curve at half-maximal effect
Summary of the method: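 Seed MDA-kb2 at 3,000 cells/well; incubate 5 hr, 37C, 0% CO2. Add nilutamide to 3.0uM final, then pin compounds at 15 concentrations. Incubate 16 hr. Add CellTiter-Fluor at 15 hr, read fluorescence after 1 hr.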

[3] = qHTS assay to identify small molecule agonists of the estrogen receptor beta (ER-beta) signaling pathway - cell viability counter screen (AID 1259380); also: nearly all actives have a fitted effect of over 30% in size; also: potency is read from the fitted curve at half-maximal effect
Summary of the method: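 CellTiter-Glo read, 30 min RT, same wells as bla assay; cells ER-beta-UAS-bla HEK293T; 16 hr compound, 37C; medium 2% charcoal-stripped FBS.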

[4] = qHTS assay to identify small molecule antagonists of the estrogen receptor beta (ER-beta) signaling pathway - cell viability counter screen (AID 1259382); also: nearly all actives have a fitted effect of over 55% in size; also: potency is read from the fitted curve at half-maximal effect
Summary of the method: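 In this multiplexed counter screen, cells were seeded at 2,000 per well in medium with 2% charcoal-stripped FBS and incubated 6 hr before compound and 1nM final E2 were added. Sixteen hours later, ATP-based luminescence reported viability.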

[5] = qHTS assay to identify small molecule agonists or antagonists of the thyroid stimulating hormone receptor (TSHR) signaling pathway - wild type cell line counter screen (AID 1259384; calls by dose curve)
Summary of the method: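 Counter screen in untransfected Hek293: compounds (15-point titration, triplicate) plus phosphodiesterase inhibitor Ro20-1724 added after 18 h plating; 30 min RT. Intracellular cAMP via competitive d2/cryptate immunoassay, 1 h incubation.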

[6] = target: Thyrotropin receptor (Homo sapiens) (UniProt P16473); assay: qHTS assay to identify small molecule antagonists of the thyroid stimulating hormone receptor (TSHR) signaling pathway (AID 1259385; calls by dose curve; also: nearly all actives have a fitted effect of over 20% in size; also: potency is read from the fitted curve at half-maximal effect)
Sequence of Thyrotropin receptor (Homo sapiens) (P16473 whole entry, looked up): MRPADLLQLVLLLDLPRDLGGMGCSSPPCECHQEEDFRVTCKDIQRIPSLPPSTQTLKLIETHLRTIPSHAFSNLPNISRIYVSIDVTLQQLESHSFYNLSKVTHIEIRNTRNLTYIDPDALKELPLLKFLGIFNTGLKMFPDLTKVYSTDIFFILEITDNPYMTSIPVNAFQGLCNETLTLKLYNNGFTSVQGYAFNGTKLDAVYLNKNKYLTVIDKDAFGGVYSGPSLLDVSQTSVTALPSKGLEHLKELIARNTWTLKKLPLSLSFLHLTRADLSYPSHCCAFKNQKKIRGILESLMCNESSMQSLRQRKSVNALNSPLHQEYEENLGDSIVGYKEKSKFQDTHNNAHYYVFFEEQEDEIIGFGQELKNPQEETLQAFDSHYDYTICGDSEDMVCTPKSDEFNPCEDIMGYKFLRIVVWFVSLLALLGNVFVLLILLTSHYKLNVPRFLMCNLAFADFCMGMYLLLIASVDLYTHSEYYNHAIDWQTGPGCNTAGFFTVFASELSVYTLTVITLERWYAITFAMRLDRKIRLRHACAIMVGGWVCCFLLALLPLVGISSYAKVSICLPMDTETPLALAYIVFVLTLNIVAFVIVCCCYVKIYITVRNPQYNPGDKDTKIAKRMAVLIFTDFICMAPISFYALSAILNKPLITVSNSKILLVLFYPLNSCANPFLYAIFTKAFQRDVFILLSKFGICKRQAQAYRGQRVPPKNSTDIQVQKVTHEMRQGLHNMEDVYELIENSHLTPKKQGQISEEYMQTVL
Summary of the method: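 Antagonist mode: compound-treated TSHR-expressing HEK293 cells were stimulated with 1.5 ng/mL TSH (final) in presence of Ro20-1724 for 30 min at RT. HTRF cAMP detection after 1 h; each compound tested at 15 concentrations, triplicate.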

[7] = target: Progesterone receptor (Homo sapiens) (UniProt P06401); assay: qHTS assay to identify small molecule agonists of the progesterone receptor (PR) signaling pathway (AID 1346784; calls by dose curve; also: nearly all actives have a fitted effect of over 30% in size)
Sequence of Progesterone receptor (Homo sapiens) (P06401 whole entry, looked up): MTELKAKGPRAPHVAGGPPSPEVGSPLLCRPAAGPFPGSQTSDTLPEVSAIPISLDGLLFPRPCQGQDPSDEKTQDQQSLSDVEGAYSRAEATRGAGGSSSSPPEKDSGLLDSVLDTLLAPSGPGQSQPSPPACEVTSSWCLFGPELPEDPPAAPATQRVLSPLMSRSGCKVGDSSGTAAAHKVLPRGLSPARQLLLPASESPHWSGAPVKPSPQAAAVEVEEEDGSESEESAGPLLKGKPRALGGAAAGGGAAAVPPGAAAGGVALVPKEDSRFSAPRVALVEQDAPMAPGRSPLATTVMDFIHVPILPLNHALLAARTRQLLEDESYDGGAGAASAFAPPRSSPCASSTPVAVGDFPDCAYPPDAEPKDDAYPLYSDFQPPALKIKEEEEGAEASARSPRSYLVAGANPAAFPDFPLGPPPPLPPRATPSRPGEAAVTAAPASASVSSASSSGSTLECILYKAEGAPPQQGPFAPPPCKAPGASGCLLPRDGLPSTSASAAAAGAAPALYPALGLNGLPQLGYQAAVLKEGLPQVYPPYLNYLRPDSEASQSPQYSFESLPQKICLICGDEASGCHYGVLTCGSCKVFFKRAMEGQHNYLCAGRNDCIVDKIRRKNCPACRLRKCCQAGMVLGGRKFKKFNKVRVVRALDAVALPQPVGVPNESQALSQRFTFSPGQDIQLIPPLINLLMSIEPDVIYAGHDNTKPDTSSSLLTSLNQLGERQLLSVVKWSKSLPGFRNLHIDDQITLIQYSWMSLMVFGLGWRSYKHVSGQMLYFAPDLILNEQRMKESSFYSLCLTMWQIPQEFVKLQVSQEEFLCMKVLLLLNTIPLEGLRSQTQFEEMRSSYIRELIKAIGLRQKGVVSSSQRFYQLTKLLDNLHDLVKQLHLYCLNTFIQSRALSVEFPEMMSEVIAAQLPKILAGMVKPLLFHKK
Summary of the method: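 Beta-lactamase reporter read-out: after 16 hr compound treatment at 37C and a further 2 hr at room temperature with LiveBLAzer B/G FRET substrate, fluorescence was measured in PR-UAS-bla HEK 293T cells grown in 2% charcoal-stripped serum.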

[8] = target: Progesterone receptor (Homo sapiens) (UniProt P06401); assay: qHTS assay to identify small molecule antagonists of the progesterone receptor (PR) signaling pathway (AID 1346795; active = well fitted inhibition curve with a large enough effect in the signal ratio in the repeat runs, not every such curve was filed as active; the % refers to the signal ratio; also: potency is read from the fitted curve at half-maximal effect)
Summary of the method: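 Read-out is fluorescence from the LiveBLAzer B/G FRET substrate, cleaved by a UAS-controlled beta-lactamase in PR-UAS-bla HEK293T cells after 16 hr exposure to compound plus 1 nM promegestone (final), followed by 2 hr at room temperature.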

[9] = qHTS assay to identify small molecule antagonists of the progesterone receptor (PR) signaling pathway - cell viability counter screen (AID 1346798); also: nearly all actives have a fitted effect of over 50% in size; also: potency is read from the fitted curve at half-maximal effect
Summary of the method: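 HEK293T PR-UAS-bla, 2% charcoal-stripped FBS; 4 hr pre-plate; cpd + R5020, 16 h 37C; LiveBLAzer read first; then CellTiter-Glo 30 min RT, luminescence.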

[10] = qHTS assay to identify small molecule agonists of the progesterone receptor (PR) signaling pathway - cell viability counter screen (AID 1346799; calls by dose curve; also: nearly all actives have a fitted effect of over 45% in size; also: potency is read from the fitted curve at half-maximal effect)
Summary of the method: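 Luminescence from CellTiter-Glo, added after the beta-lactamase FRET read in the same wells, gave cytotoxicity in PR-UAS-bla HEK293T cells treated with compounds for 16 hr at 37C.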

[11] = qHTS assay to identify small molecule antagonists of the TGF-beta/Smad signaling pathway - cell viability counter screen (AID 1346824); also: nearly all actives have a fitted effect of over 50% in size
Summary of the method: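 Cytotoxicity counter-screen run in the same wells as the beta-lactamase Smad reporter read: CellTiter-Glo luminescence after 30 min at room temperature. HEK 293T SBE-bla cells had 5 hr compound exposure at 37 C with TGF-beta1 (0.25 ng/mL stock).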

[12] = qHTS assay to identify small molecule agonists of the TGF-beta/Smad signaling pathway - cell viability counter screen (AID 1346829); also: top concentration of the series differs between compounds; nearly all actives have a fitted effect of over 45% in size
Summary of the method: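 Here the cytotoxicity of library compounds is measured in SBE-bla HEK 293T cells treated for 5 hr, using CellTiter-Glo added to wells already read for the beta-lactamase reporter.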

[13] = qHTS assay to identify small molecule agonists of the TGF-beta/Smad signaling pathway (AID 1346859; active = well fitted activation curve with a large enough effect in the signal ratio in the repeat runs, not every such curve was filed as active; the % refers to the signal ratio; also: series mostly up to about 77 µM)
Summary of the method: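 SBE-bla HEK 293T, 4,000 cells/well, plated o/n; cpd in DMSO, 5 hr, 37 C/5% CO2; B/G FRET substrate 2 hr RT; ex 405, em 460/530 nm.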

[14] = target: Thyrotropin-releasing hormone receptor (Homo sapiens) (UniProt P34981); assay: qHTS assay to identify small molecule antagonists of the thyrotropin-releasing hormone receptor (TRHR) signaling pathway (AID 1346877; active = well fitted inhibition curve with a large enough effect in the repeat runs, not every such curve was filed as active; also: series mostly up to about 51 µM)
Sequence of Thyrotropin-releasing hormone receptor (Homo sapiens) (P34981 whole entry, looked up): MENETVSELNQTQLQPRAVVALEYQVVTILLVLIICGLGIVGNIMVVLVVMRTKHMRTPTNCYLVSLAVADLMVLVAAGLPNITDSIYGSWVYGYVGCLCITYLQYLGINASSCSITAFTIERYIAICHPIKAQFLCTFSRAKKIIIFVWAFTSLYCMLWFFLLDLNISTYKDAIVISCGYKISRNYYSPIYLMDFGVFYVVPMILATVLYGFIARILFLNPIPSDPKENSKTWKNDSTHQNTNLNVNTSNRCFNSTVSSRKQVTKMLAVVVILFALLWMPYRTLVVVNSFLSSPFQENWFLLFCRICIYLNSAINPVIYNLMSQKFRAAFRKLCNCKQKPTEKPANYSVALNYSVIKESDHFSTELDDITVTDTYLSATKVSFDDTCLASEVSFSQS
Summary of the method: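 Following an 18 h incubation at 37 °C and a 2 h calcium dye load, TRHR-HEK293 cells were exposed to compound (5 min, room temperature) and challenged with TRH, 1 nM final.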

[15] = target: Estrogen receptor beta (Homo sapiens) (UniProt Q92731); assay: qHTS assay to identify small molecule agonists of the estrogen receptor beta (ER-beta) signaling pathway (AID 1259377; active = well fitted activation curve with a large enough effect in the signal ratio in the repeat runs, not every such curve was filed as active; the % refers to the signal ratio; also: potency is read from the fitted curve at half-maximal effect)
Sequence of Estrogen receptor beta (Homo sapiens) (Q92731 whole entry, looked up): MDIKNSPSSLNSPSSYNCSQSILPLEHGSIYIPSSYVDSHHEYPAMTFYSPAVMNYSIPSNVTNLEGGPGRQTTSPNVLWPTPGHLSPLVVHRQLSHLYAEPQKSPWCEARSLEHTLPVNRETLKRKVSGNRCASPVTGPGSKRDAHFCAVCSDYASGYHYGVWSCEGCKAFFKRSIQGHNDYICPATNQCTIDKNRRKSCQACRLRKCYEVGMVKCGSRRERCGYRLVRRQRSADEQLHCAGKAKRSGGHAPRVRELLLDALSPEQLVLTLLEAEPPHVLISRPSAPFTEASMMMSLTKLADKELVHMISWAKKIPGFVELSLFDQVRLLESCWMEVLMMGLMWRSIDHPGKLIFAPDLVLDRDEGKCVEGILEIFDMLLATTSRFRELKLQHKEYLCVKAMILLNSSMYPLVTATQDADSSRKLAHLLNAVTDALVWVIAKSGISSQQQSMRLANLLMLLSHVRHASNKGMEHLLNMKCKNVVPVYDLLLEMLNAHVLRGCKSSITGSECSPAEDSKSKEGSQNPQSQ
Summary of the method: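 HEK293T ER-beta-UAS-bla; 2% charcoal-stripped FBS; cells pre-incubated 6 hr, compound 16 hr, 37C/5% CO2; LiveBLAzer B/G FRET substrate 2 h RT; fluorescence intensity read.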

[16] = target: Estrogen receptor (Homo sapiens) (UniProt P03372); assay: qHTS assay to identify small molecule agonists of the estrogen receptor alpha (ER-alpha) signaling pathway in the presence of an antagonist (AID 1259383; calls by dose curve; also: top concentration of the series differs between compounds; nearly all actives have a fitted effect of over 15% in size)
Sequence of Estrogen receptor (Homo sapiens) (P03372 whole entry, looked up): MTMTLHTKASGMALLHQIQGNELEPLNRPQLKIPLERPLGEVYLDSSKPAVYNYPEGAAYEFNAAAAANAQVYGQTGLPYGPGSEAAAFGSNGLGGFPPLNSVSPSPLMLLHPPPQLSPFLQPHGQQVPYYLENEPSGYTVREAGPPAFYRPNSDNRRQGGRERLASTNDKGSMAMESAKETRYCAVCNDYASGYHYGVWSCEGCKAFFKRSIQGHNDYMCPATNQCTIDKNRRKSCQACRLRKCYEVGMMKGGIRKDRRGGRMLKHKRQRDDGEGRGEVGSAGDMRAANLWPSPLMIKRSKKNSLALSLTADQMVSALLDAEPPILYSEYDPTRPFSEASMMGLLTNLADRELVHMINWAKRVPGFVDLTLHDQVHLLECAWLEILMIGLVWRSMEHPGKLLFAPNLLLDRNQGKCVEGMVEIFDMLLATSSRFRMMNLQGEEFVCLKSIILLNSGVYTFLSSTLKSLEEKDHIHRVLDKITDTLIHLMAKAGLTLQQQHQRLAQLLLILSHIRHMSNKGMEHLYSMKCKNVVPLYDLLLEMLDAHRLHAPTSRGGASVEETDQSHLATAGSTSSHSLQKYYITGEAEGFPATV
Summary of the method: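 Stably transfected VM7Luc4E2 reporter cells, kept 5 days in charcoal-stripped serum, received ICI-182,780 at 10.0nM final before compound addition. Following 22hr incubation at 37C and 5% CO2, luciferase signal was read by luminescence.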

[17] = qHTS assay to identify small molecule agonists of the estrogen receptor alpha (ER-alpha) signaling pathway in the presence of an antagonist - cell viability counter screen (AID 1259386);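 also: cells exposed to compounds for 22 h at 37 °C before the viability read; nearly all actives have a fitted effect of over 30% in size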; also: potency is read from the fitted curve at half-maximal effect
Summary of the method: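 Viability counter screen using VM7Luc4E2 (full-length ER-alpha, four ERE-luciferase). The cells were treated with compounds alongside ICI-182,780 10.0nM for 22hr, and live-cell protease fluorescence was quantified with CellTiter-Fluor.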

[18] = target: Androgen receptor (Homo sapiens) (UniProt P10275); assay: qHTS assay to identify small molecule agonists of the androgen receptor (AR) signaling pathway in the presence of an antagonist (AID 1259381; calls by dose curve; also: nearly all actives have a fitted effect of over 15% in size)
Sequence of Androgen receptor (Homo sapiens) (P10275 whole entry, looked up): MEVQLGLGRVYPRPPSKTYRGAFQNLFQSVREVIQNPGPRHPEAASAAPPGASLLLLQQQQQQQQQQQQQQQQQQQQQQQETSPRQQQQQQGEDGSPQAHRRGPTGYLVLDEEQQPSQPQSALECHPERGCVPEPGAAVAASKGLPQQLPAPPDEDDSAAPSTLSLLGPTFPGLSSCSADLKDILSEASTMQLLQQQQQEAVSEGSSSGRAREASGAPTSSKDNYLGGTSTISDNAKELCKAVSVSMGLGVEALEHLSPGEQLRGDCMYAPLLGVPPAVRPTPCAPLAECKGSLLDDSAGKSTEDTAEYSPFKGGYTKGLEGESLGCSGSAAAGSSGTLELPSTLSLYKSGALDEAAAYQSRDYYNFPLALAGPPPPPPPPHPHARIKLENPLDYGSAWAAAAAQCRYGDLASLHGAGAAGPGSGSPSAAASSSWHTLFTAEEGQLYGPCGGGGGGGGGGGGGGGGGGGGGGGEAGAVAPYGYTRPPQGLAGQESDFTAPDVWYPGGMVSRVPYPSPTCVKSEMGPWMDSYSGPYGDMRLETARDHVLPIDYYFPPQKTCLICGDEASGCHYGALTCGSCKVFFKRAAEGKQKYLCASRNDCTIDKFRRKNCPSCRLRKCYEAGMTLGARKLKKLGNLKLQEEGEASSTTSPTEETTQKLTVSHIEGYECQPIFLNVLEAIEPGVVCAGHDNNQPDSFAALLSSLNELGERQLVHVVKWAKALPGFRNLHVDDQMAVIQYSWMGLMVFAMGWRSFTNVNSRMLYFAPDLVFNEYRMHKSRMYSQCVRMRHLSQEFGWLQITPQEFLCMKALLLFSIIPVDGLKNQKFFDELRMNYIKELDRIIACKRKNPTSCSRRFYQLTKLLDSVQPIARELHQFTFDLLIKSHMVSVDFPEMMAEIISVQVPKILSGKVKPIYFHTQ
Summary of the method: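 Test compounds at 15 concentrations were incubated for 16hr with MDA-kb2 reporter cells in presence of 3.0uM nilutamide (final). Signal: ONE-Glo luciferase luminescence.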

[19] = target: Estrogen receptor beta (Homo sapiens) (UniProt Q92731); assay: qHTS assay to identify small molecule antagonists of the estrogen receptor beta (ER-beta) signaling pathway (AID 1259378; active = well fitted inhibition curve with a large enough effect in the signal ratio in the repeat runs, not every such curve was filed as active; the % refers to the signal ratio; also: potency is read from the fitted curve at half-maximal effect)
Summary of the method: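 Antagonist mode: compounds added to beta-lactamase reporter HEK293T ER-beta-UAS cells stimulated with E2 (1nM final), 16 hr at 37C. LiveBLAzer B/G FRET substrate, 2 hours room temperature, fluorescence read-out.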

[20] = qHTS assay to identify small molecule antagonists of the sonic hedgehog signaling (Shh) pathway (AID 1259369; calls by dose curve; also: nearly all actives have a fitted effect of over 45% in size; also: potency is read from the fitted curve at half-maximal effect)
Summary of the method: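 For antagonist detection, the reporter line received test compounds together with conditioned medium, incubated 24hr at 37 C, 5% CO2, then luminescence was recorded following 30min room-temperature luciferase reagent incubation.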

Measured: Potency

CC(C)(c1ccccc1)c1ccccc1
not listed: [15] | [16] | [17] | [18] | [19] | [20]
inactive: all other assays above

CC(=O)[C@H]1[C@H](C#N)C[C@H]2[C@@H]3CC=C4C[C@@H](O)CC[C@]4(C)[C@H]3CC[C@@]21C
active: [3] 29.5 µM
not listed: [4] | [5] | [6] | [8] | [13] | [18] | [19] | [20]
inactive: all other assays above

O=C1C(=O)c2ccccc2C(O)=C1C1CCC(c2ccc(Cl)cc2)CC1 (stereo not given)
active: [2] 23.7 µM | [3] 2.66 µM
inactive: [1] | [15] | [16] | [7] | [9] | [10] | [12] | [13] | [14]

O=C(CCc1ccc(O)cc1)c1c(O)cc(O)cc1O
active: [15] 7.01 µM | [8] 31.3 µM
inactive: [1] | [3] | [18] | [5] | [6] | [7] | [11] | [12] | [13]

O=C(OC(=O)c1ccccc1)c1ccccc1
not listed: [8] | [15] | [20]
inactive: all other assays above

COC(=O)CS
not listed: [3] | [10] | [14] | [17] | [18] | [19] | [20]
inactive: all other assays above

CC(=O)N/N=C/c1ccc([N+](=O)[O-])o1
not listed: [8] | [14] | [15] | [18] | [20]
inactive: all other assays above

CCCCCCCCCCC(=O)O
not listed: [3] | [4] | [14] | [16] | [18] | [19] | [20]
inactive: all other assays above

COc1ccccc1N1CCN(CCCCNC(=O)c2ccc(-c3ccc(C(C)=O)cc3)cc2)CC1
active: [6] 18.8 µM
not listed: [2] | [8] | [10] | [14] | [15] | [18] | [19] | [20]
inactive: all other assays above

CCN(CC)CCNC(=O)COc1ccc(OC)cc1
not listed: [1] | [5] | [6] | [7] | [8] | [14] | [18]
inactive: all other assays above

CN(C)CCC=C1c2ccccc2C=Cc2ccccc21
active: [3] 26.6 µM | [4] 29.8 µM | [6] 29.8 µM
inactive: [1] | [16] | [5] | [7] | [11] | [12] | [13] | [14]

c1csc(SSc2cccs2)c1
active: [3] 13.7 µM | [8] 8.63 µM | [9] 9.69 µM | [10] 9.69 µM
inactive: [1] | [15] | [5] | [6] | [17] | [7] | [11] | [12] | [13]

c1cc(N(CC2CO2)CC2CO2)ccc1Cc1ccc(N(CC2CO2)CC2CO2)cc1 (stereo not given)
active: [20] 15.4 µM | [19] 27.3 µM
inactive: [3] | [18] | [5] | [11] | [12]

CCCCC(CC)COP(=O)(O)O (stereo not given)
not listed: [1] | [3] | [8] | [9] | [14] | [15] | [18] | [19]
inactive: all other assays above

CCCC(=O)C(=O)O
not listed: [1] | [8] | [10] | [16] | [18]
inactive: all other assays above

O=C1c2ccccc2C(=O)C1(O)O
active: [20] 15.4 µM
inactive: [19] | [2] | [5] | [7] | [9] | [10] | [14]

NCCNCCO
not listed: [1] | [8] | [10] | [15] | [16] | [18]
inactive: all other assays above

CN1CCCC(n2nc(Cc3ccc(Cl)cc3)c3ccccc3c2=O)CC1 (stereo not given)
active: [3] 26.6 µM | [6] 26.6 µM | [17] 11.9 µM | [9] 26.6 µM | [10] 13.3 µM
inactive: [16] | [5] | [7] | [11] | [12] | [13] | [14]

CN(C)CCN1C(=O)c2ccccc2N(C)c2ccccc21
not listed: [1] | [18] | [20]
inactive: all other assays above
